Reference: PubChem BioAssay AID504710 (Sanford-Burnham Center for Chemical Genomics, 2011)
The source made the active and inactive calls.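 How the source made its calls: active means inhibition reaching about 16% in any single replicate (limit read from the data); inactive means the rest.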

The compounds below were run against Hexokinase HKDC1 (Homo sapiens) (UniProt Q2TB90) (assay: compounds lowering human HKDC1 activity – biochemical, single concentration, confirmation (AID 504710)). Details: recombinant HKDC1, G6PDH/diaphorase/resazurin fluorescence; at 20 µM; stronger effect = higher value.
Hexokinase HKDC1 (Homo sapiens), sequence (Q2TB90 whole entry, looked up): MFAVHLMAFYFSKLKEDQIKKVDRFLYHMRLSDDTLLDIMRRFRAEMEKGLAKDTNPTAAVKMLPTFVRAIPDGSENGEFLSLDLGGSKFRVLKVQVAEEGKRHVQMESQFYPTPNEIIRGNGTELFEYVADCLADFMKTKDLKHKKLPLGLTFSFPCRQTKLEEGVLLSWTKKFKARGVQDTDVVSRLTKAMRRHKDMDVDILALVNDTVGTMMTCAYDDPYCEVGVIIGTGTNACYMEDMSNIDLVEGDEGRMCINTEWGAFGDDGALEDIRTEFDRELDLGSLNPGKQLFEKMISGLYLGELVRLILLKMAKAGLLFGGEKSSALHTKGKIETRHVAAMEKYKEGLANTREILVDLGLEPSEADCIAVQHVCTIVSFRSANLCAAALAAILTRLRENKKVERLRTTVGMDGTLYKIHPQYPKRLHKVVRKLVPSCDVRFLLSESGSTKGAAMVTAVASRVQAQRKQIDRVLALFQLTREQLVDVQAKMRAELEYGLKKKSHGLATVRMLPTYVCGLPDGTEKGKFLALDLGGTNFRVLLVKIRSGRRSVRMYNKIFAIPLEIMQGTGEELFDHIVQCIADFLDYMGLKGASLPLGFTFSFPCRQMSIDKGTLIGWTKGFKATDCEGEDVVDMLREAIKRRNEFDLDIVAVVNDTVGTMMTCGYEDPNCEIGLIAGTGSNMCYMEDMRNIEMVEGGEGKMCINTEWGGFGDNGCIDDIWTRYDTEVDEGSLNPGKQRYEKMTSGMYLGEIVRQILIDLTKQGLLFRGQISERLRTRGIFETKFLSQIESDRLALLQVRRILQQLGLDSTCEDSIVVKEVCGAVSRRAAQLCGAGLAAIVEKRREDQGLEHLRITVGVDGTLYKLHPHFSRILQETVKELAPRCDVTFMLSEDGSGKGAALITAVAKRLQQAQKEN

inhibition, active:
CCC(C)C(N)C1=NC(C(=O)N[C@@H](CC(C)C)C(=O)N[C@H](CCC(=O)[O-])C(=O)N[C@H](C(=O)N[C@H]2CCCCNC(=O)[C@H](CC(N)=O)NC(=O)[C@@H](CC(=O)[O-])NC(=O)[C@H](Cc3cnc[nH]3)NC(=O)[C@@H](Cc3ccccc3)NC(=O)[C@H]([C@@H](C)CC)NC(=O)[C@@H](CCCN)NC2=O)[C@@H](C)CC)CS1.[Zn+2] (stereo not given in full) 74.9%, O=Cc1[nH]c2ccccc2c1N(C(=O)CCl)c1ccccc1 34%, O=C(CSc1n[nH]c(-c2cccnc2)n1)Nc1ccnc2ccccc12 46%, O=C(O)c1cc(O)c2c(c1)[C@@H]([C@H]1c3cc(C(=O)O)cc(O)c3C(=O)c3c(O[C@@H]4O[C@H](CO)[C@@H](O)[C@H](O)[C@H]4O)cccc31)c1cccc(OC3O[C@H](CO)[C@@H](O)[C@H](O)[C@H]3O)c1C2=O (stereo not given in full) 50.9%, O=C(O)[C@@H](c1ccccc1)N1Cc2ccccc2C1=O 43.8%
